# Screening results (PubChem BioAssay)
# HSP90 inh = inhibitors of HSP90 luciferase refolding in rabbit reticulocyte lysate. luciferase refolding luminescence, 3 h. 290,000 tested, 0.91% active. inhibition, % at 5.6 µM;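 active = inhibition above the screen-wide mean plus 3 SD, computed separately per campaign, cut at about 16% in these data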;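 also: 0% = DMSO wells and 100% = 60 µM geldanamycin wells; inhibitors lower the luminescence because luciferase stays unfolded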
# TWEAK Fn14 block = inhibitors of TWEAK-Fn14 interaction signaling | TWEAK-stimulated Fn14 reporter cells, luciferase luminescence, 8 h | inhibition, % at 10 µM | 360,000 tested, 2% active; in the data active = inhibition above about 50%
# LGR2 inh = inhibitors of bursicon-induced Drosophila LGR2 receptor cAMP signaling; HEK293 LGR2, CRE-luciferase, bursicon-stimulated, 4 h; inhibition, % at 9.99 µM; 380,000 tested, 0.35% active;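 active = drop in luminescence signal, shown as inhibition above about 50% in the replicate tests, limit read from the data, passing the limit was not always enough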;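 also: agonist challenge used bursicon conditioned medium at about half maximal strength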
# TROY NFkB inh = blocks TROY-dependent signaling in reporter cells. Q293 LMP1-TROYcd NF-kB luciferase reporter, 4 h. inhibition, % at 10 µM. 360,000 tested, 0.98% active. AID 1347056;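 active = compounds whose plate-normalised and pattern-corrected inhibition of the luciferase reporter signal at the single screening dose is 50% or more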
# The depositor's hits bear a star; ? = inconclusive; / = not tested or not shown. In the library only some 2.2% were active in any assay of this set; here they are far more common.
SMILES,HSP90 inh,TWEAK Fn14 block,LGR2 inh,TROY NFkB inh
O=C(Nc1nnc(COc2ccccc2F)s1)Nc1ccccc1F,6,-25,/,41
O=C(Oc1ccc(/C=N/Nc2ccccc2)cc1)c1ccccc1,-6,-9,/,-33
C[C@H]1CN([C@@H](C)CO)C(=O)Cc2cc(NS(C)(=O)=O)ccc2O[C@@H]1CN(C)C(=O)NC1CCCCC1,/,/,-9,/
O=[N+]([O-])c1ccccc1S(=O)NCc1c(Cl)cccc1Cl (stereo not drawn),/,8,-2,55*
COc1cccc(-c2nnc(SC(C(=O)c3c[nH]c4ccccc34)c3ccccc3)n2C)c1 (stereo not drawn),1,51*,5,25
CC(C)CC#Cc1ccc2c(c1)O[C@@H](CN(C)S(=O)(=O)c1cccc(F)c1)[C@H](C)CN([C@H](C)CO)S2(=O)=O,/,/,9,/
CCc1nnc(NS(=O)(=O)c2ccc(N/C=C\C(=O)c3ccc(F)cc3)cc2)s1,-7,40,-23,73*
Cc1cc(=O)oc2cc(OCC(=O)Nc3nnc(C(C)C)s3)ccc12,-10,77*,/,-1
CN(CC(=O)Nc1cccc(F)c1)CC(=O)Nc1cccc(S(=O)(=O)N(C)c2ccccc2)c1,/,21,/,12
COc1cccc2c1C(=O)c1c(O)c3c(c(O)c1C2=O)C[C@](O)(C(C)=O)C[C@H]3O[C@@H]1C[C@@H](N)[C@@H](O)[C@@H](C)O1,/,97*,1,77*
COc1cccc(N2CCN(C(=O)CCCCCNc3nc(=S)[nH]c4ccccc34)CC2)c1,-2,53*,?,70*
N#Cc1ccc(-c2ccc([C@H]3[C@@H](CO)N4C(=O)CN(C(=O)C5CCCCC5)C[C@@H]34)cc2)cc1,/,/,11,/
COc1ccc(CC(=O)Nc2nc(-c3ccc(OC)c(OC)c3)cs2)cc1OC,-4,46,14,42
CN(C)CCCNc1nc(-c2ccccc2)nc2ccccc12,3,11,-13,-9
CCS(=O)(=O)c1ccc2oc(=O)c(/C=C(\O)c3ccc(Cl)cc3)nc2c1,-4,-1,14,10
Cc1ccc(CSc2nnc(-c3ccncc3)n2C)cc1,-2,-5,/,4
CCOC(=O)c1c(-c2ccc(OC)cc2)csc1NC(=O)CCN1CCOCC1,1,20,-5,3
CCC(=O)N1[C@H](CO)[C@@H](c2ccc(/C=C/c3ccccc3)cc2)C12CN(S(C)(=O)=O)C2,/,/,19,/
COc1ccc(CNC(=O)C2CC(=O)N(c3ccc(OCC(=O)N4CCCCC4)cc3)C2)cc1 (stereo not drawn),-4,13,/,58*
CCc1ccc(NC(=S)/N=C(\N)Nc2nc(C)c3cc(CC)ccc3n2)cc1,1,57*,-18,41
CCC(=O)N1CCC2(CC1)CN(Cc1ccccc1Cl)[C@H](CO)c1c2c2ccc(OC)cc2n1C,/,/,12,/
C[C@@H]1CN([C@@H](C)CO)C(=O)c2cc(NC(=O)Cn3cnnn3)ccc2O[C@@H]1CN(C)C(=O)Nc1ccccc1,/,/,-10,/
Cc1c(C(=O)Nc2nonc2-c2ccc(F)cc2)oc2ccc(F)cc12,-2,79*,18,39
O=C(NC1CCCC1)N1CC(=O)N2[C@@H](CO)[C@H](c3ccc(-c4cccnc4)cc3)[C@@H]2C1,/,/,2,/
CCNC(=O)c1cc2c(c(-c3cccc(-c4cc5ccccc5o4)c3)n1)[C@H](CCO)N(C(=O)NC(C)C)C2,/,53*,30,33
SMILES,HSP90 inh,TWEAK Fn14 block,LGR2 inh,TROY NFkB inh
COc1ccc(-c2nn(-c3ccccc3)cc2/C=N/NC(=O)c2ccc(Br)o2)cc1,-1,94*,/,76*
C#CCOCCOCCOCCNc1nc(N2CCN(C(=O)CCCCCCCCCCNC(=O)[C@H](CCCCN)n3cc(C[C@@H](C)CC)nn3)CC2)nc(N2CCN(C(=O)CCCCCCCCCCNC(=O)[C@@H]([C@H](C)O)n3cc(C)nn3)CC2)n1,/,106*,/,90*
CCCNC(=O)N(C)C[C@H]1Oc2cc(-c3cccnc3)ccc2S(=O)(=O)N([C@@H](C)CO)C[C@H]1C,/,/,5,/
Cn1c(-c2ccccc2)cc(=O)c2ccccc21,-2,22,-3,10
COc1ccc(/C=N/Nc2nc(-c3cccc(S(=O)(=O)N4CCCC4)c3)cs2)cc1OC,-3,13,-4,17
CCCS(=O)(=O)c1nnnn1-c1cccc(OC)c1,1,69*,/,52*
COCC#Cc1ccc([C@@H]2[C@@H](CO)N3C(=O)CN(C(=O)Nc4ccccc4F)C[C@H]23)cc1,/,/,-4,/
COc1ccccc1C(=O)Nc1nc2cc3c(cc2s1)OCCO3,-2,11,/,-11
Cc1noc(C)c1NC(=O)Nc1cccc2c1O[C@H](CN(C)Cc1ccc3c(c1)OCO3)[C@@H](C)CN([C@@H](C)CO)C2=O,/,/,20,/
COc1cccc(/C=N/NC(N)=S)c1OCc1ccccc1Cl,-6,2,-6,-9
COCCNC(=O)CSC1=N/C(=C/c2ccc(Cl)c(Cl)c2)C(=O)N1c1ccccc1F,3,57*,4,23
COc1ccc(OC)c(C2=NOC(C(=O)N3CCCc4ccccc43)C2)c1 (stereo not drawn),1,55*,/,39
C[C@@]12C(C[C@H](O)[C@@]34C[C@@H](CCC13)[C@@H](CO)C4=O)[C@](C)(C(=O)O)CC[C@@H]2O (stereo partly drawn),/,16,-14,16
C#CCOCCOCCOCCNc1nc(N2CCN(C(=O)CCCCCCCCCCNC(=O)[C@@H](CCSC)n3cc(CCO)nn3)CC2)nc(N2CCN(C(=O)CCCCCCCCCCNC(=O)[C@@H]([C@H](C)O)n3cc(C)nn3)CC2)n1,/,23,11,-28
O=C(O)C1CCC(CNCc2ccccc2Cl)CC1 (stereo not drawn),0,56*,0,6
O=c1cc(CN2CCN(c3ccccc3)CC2)nc2scc(-c3ccccc3)n12,0,42,15,58*
CC(=O)c1cccc(NC(=O)c2cnn3ccccc23)c1,1,-7,-19,-80
O=C(c1ccco1)N(CCC(c1ccccc1)c1ccco1)Cc1ccco1 (stereo not drawn),-3,16,/,-24
O=C(Cc1ccccc1)N1C[C@H]2[C@@H](c3ccccc31)[C@H](CO)N2C(=O)Nc1ccc(F)cc1,/,/,-4,/
CCn1c(-c2ccccc2)csc1=Nc1ccc(S(=O)(=O)O)cc1,1,7,18,15
Cc1ccc(Sc2c(C=O)c3ccccc3n2C)cc1,-3,69*,/,52*
O=c1c(Cl)c(Cl)cnn1Cc1nnc(-c2ccccc2Br)o1,0,92*,103*,64*
COc1ccc(-n2ncc3c(NCC(C)C)ncnc32)cc1,10,50*,0,31
C[C@H]1CN([C@@H](C)CO)C(=O)Cc2cc(NC(=O)CCCCCC(=O)Nc3ccccc3N)ccc2O[C@@H]1CN(C)C(=O)Nc1cccc2ccccc12,/,/,2,/
COC(=O)c1ccc(COc2ccc3ccc(=O)oc3c2)o1,0,5,-1,-17
O=C(Nc1ccc2c(c1)OCCO2)C1CCCN1C(=O)Nc1ccc(F)cc1 (stereo not drawn),1,59*,4,32
